The record followed here is PubChem BioAssay AID1051 (The Scripps Research Institute Molecular Screening Center, 2008).

Among all 99,000 compounds or so, about 340 (0.34%) were called active. This is one part of a sample in which actives are shown more often than they occur. No stated cut-off is given here; in the data, active means TR-FRET ratio above about 2300; inactive means the rest.

This assay can be described thus: signal artefacts in PPARgamma/SRC-1 readout – biochemical, TR-FRET emission ratio, artefact control for PPARgamma SRC-1 recruitment agonists, primary screen (AID 1051). Conditions: TR-FRET detection artefact counter-screen, at 8 µM, stronger effect = higher value. (In general: TR-FRET usually uses a lanthanide donor and a delayed reading to cut background.)
Consider `CC(C)C(c1nnnn1C(C)(C)C)N1CCN(Cc2cccnc2)CC1` (centres undefined), for which the TR-FRET ratio was 1760 (inactive).
On to `Cc1cccc(-c2ncc(CN3CCC(CO)(CCCc4ccccc4)CC3)cn2)c1`, for which the TR-FRET ratio was 1880 (inactive).
For `CC1CCCN(S(=O)(=O)c2ccc(N(C(=O)c3cnccn3)C(C(=O)NC3CCCCC3)c3cccs3)cc2)C1` (centres undefined) the value was 1760 (inactive).
Turning to `COCc1c(C(=O)N/N=C/C2CC=CCC2)nnn1-c1nonc1N` (centres undefined), the TR-FRET ratio is 1650 (inactive).
In the case of `CCc1nnc(NC(=O)/C=C/c2ccc(C)o2)s1`, the TR-FRET ratio was 1650 (inactive).
With `COc1ccc(Cc2nnc(NC(=O)Cc3cccs3)s2)cc1` the figure was 1780 (inactive); with `Cc1cc(C)cc(NC(=S)NCCCN2CCOCC2)c1`, 1640 (inactive); with `CC(=O)N1c2ccccc2N(Cc2ccc([N+](=O)[O-])cc2)C(=O)C1(C)C`, 1840 (inactive).
For `CC(C)N(C(=O)Cn1cc(SCC(=O)N2CCCC2)c2ccccc21)C(C)C` the value was 1650 (inactive); for `Cc1ccc(-c2cc(C(=O)NCc3cn(C)nc3C)c3cc(Br)ccc3n2)cc1`, 2880 (active).
For `CCCOc1ccc(N/C=C/C(=O)C(C)(C)C)cc1` the value was 1770 (inactive); for `Cc1ccccc1CC1(CO)CCCN(Cc2ccc3c(c2)OCCO3)C1` (centres undefined), 1710 (inactive).
Regarding `Cn1c(N)c(C(=O)COC(=O)c2ccccc2NCc2ccco2)c(=O)n(C)c1=O`, the TR-FRET ratio is 1870 (inactive).
For the molecule `Cc1cccc(NC(=O)c2sc(-c3ccccc3)nc2-c2ccc([N+](=O)[O-])cc2)c1`, the TR-FRET ratio is 1770 (inactive).
For `CCC(=O)N(Cc1cc2ccccc2[nH]c1=O)c1ccc(OC)cc1` the value was 1990 (inactive); for `COc1ccc(S(=O)(=O)N2CCCCCC2)cc1C(=O)OCC(=O)Nc1cc(C)on1`, 2360 (active); for `CCC(=O)N1c2ccccc2NC2=C(C(=O)CCC2)C1c1ccco1` (centres undefined), 1690 (inactive).
For `CC(C)CC(CC(C)C)=NNC(=O)c1ccc(CSc2nncn2C)cc1` the value was 1890 (inactive).
With `Cc1cc(NC(=O)CSc2nc3c(cc2C#N)CCCCC3)no1` the figure was 1930 (inactive); with `C/C(CC(=O)Nc1cccc(F)c1)=N\NC(=O)C(=O)NC1CCCCC1`, 1840 (inactive).
For the molecule `S=C(Cc1ccc(Cl)cc1)N1CCOCC1`, the TR-FRET ratio was 2050 (inactive).
As to `CC(OC(=O)CNS(=O)(=O)/C=C/c1ccccc1)C(=O)Nc1ccc(S(=O)(=O)N2CCCC2)cc1` (centres undefined), the TR-FRET ratio was 1670 (inactive).
For `Cc1ccc(C2NC(C(=O)O)CS2)cc1` (centres undefined) the value was 1760 (inactive).
For `Cc1cc(NC(=O)COC(=O)c2ccc(F)c(S(=O)(=O)N3CCOCC3)c2)no1` the value was 1740 (inactive).
With `COc1cc(NS(=O)(=O)c2ccc(NC(=O)c3ccc(S(=O)(=O)N4CCCCC4)cc3)cc2)ncn1` the figure was 1650 (inactive).
As to `Cc1ccc(N2C(=O)C(NC(=O)c3c(F)cccc3F)(C(F)(F)F)C3=C2CC(C)(C)CC3=O)cc1` (centres undefined), the TR-FRET ratio is 1770 (inactive).
For `CC(=O)Nc1ccc(S(=O)(=O)Nc2ccc(-c3ccc4nnc(C)n4n3)cc2)cc1` the value was 1930 (inactive); for `CCCCOc1ccc(C(=O)NCC(=O)OCC(=O)N2CCN(S(=O)(=O)c3ccc(C)cc3C)CC2)cc1`, 1610 (inactive).
For the molecule `CCOc1ccc(CCNC(=O)CSc2cc(=O)n(C)c3ccc(Cl)cc23)cc1OCC`, the TR-FRET ratio was 2230 (inactive).
